PubChem BioAssay (Tox21)
Results filed as inconclusive are left out. The source made the active and inactive calls. Unless noted, calls follow the shape of the dose curve; as a rule, active = well fitted curve in the direction sought with a large enough effect in the repeat runs; inconclusive = weak or mixed curves; inactive = no such curve, though single readings can be large; an effect the other way counts as inactive or inconclusive.

How the values were obtained:
[1] = target: Androgen receptor (Homo sapiens) (UniProt P10275); test: qHTS assay to identify small molecule antagonists of the androgen receptor (AR) signaling pathway using the MDA cell line in the presence of 0.5 nM R1881 (AID 1259243); also: nearly all actives have a fitted effect of over 50% in size
How it was run: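 With R1881 held at 0.5 nM (final), compound effects on MMTV-luciferase expression in MDA-kb2 cells were scored by luminescence after a 16 hr, 37C incubation.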

[2] = target: Estrogen receptor (Homo sapiens) (UniProt P03372); test: qHTS assay to identify small molecule antagonists of the estrogen receptor alpha (ER-alpha) signaling pathway using the BG1 cell line in the presence of 0.1 nM 17-beta-estradiol (AID 1259244); also: nearly all actives have a fitted effect of over 50% in size
How it was run: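 Compounds were tested against 0.1 nM (final) 17beta-estradiol in VM7Luc4E2 cells, which express full-length ER-alpha and an ERE-luciferase reporter; luminescence was recorded following 22 h exposure.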

[3] = qHTS assay to identify small molecule phospholipidosis (PLD) inducers (AID 1259344; active = well fitted curve in the direction sought with a large enough effect; an effect the other way counts as inactive or inconclusive)
How it was run: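 Cells (HepG2, 900 per well) attach for 4 h, receive LipidTOX Red and compound together, incubate 24 h at 37 C, are fixed 30 min with paraformaldehyde/Hoechst, then imaged at one site per well.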

[4] = qHTS assay to identify small molecule HDAC inhibitors (AID 1259364);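 also: wild-type HCT-116 cells with endogenous class I/II HDAC activity; top concentration of the series differs between compounds; nearly all actives have a fitted effect of over 45% in size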
How it was run: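 Screening used wild-type human colon HCT-116 cells incubated overnight, dosed with compounds for 2 hours, and assayed with a homogeneous luminogenic HDAC I/II reagent for 30 minutes at room temperature.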

[5] = qHTS assay to identify small molecule HDAC inhibitors - cell viability counter screen (AID 1259365); also: series mostly up to about 92 µM; nearly all actives have a fitted effect of over 50% in size
How it was run: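 Cytotoxicity was gauged in wild-type HCT-116 cells after a brief 2hr treatment with DMSO-dissolved compounds at 37C and 5% CO2, using CellTiter-Glo luminescence developed for 30min at room temperature.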

[6] = qHTS assay to identify small molecule agonists of the sonic hedgehog signaling (Shh) pathway - cell viability counter screen (AID 1259366); also: nearly all actives have a fitted effect of over 50% in size
How it was run: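 Stable Gli1-Luc NIH/3T3 clone, 2,000 cells/well. Compound exposure 24hr at 37C. Read-out: CellTiter-Fluor fluorescence.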

[7] = qHTS assay to identify small molecule antagonists of the sonic hedgehog signaling (Shh) pathway - cell viability counter screen (AID 1259367); also: nearly all actives have a fitted effect of over 55% in size
How it was run: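 Cytotoxicity was assessed in parallel with Shh reporter activity by measuring live-cell protease fluorescence (CellTiter-Fluor) in NIH/3T3 cells stably carrying Gli1-Luc, treated with compound under conditioned medium stimulation for 23 hr plus 1 hr reagent incubation.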

[8] = qHTS assay to identify small molecule agonists of the sonic hedgehog signaling (Shh) pathway (AID 1259368; calls by dose curve;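 also: NIH/3T3-derived 3T3Gli1-Luc cells carrying a stable Gli1-driven firefly luciferase reporter; series mostly up to about 92 µM; nearly all actives have a fitted effect of over 15% in size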)
How it was run: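 Hedgehog pathway agonism scored by increased firefly luciferase luminescence in 3T3Gli1-Luc cells treated 24 hr at 37 C; detection used a 30 min room-temperature reagent incubation.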

[9] = qHTS assay to identify small molecule antagonists of the sonic hedgehog signaling (Shh) pathway (AID 1259369; calls by dose curve; also: nearly all actives have a fitted effect of over 45% in size)
How it was run: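 NIH/3T3 stable Gli1-Luc clone, 2,000 cells/well, 4hr settle; cpd + conditioned medium 24hr; Luc reagent 30min RT; luminescence.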

[10] = qHTS assay to identify small molecule agonists of the estrogen receptor beta (ER-beta) signaling pathway - cell viability counter screen (AID 1259380); also: nearly all actives have a fitted effect of over 30% in size
How it was run: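 Measured: luminescence from CellTiter-Glo after 30 min at room temperature, added to wells already read for the LiveBLAzer FRET reporter (2 hr substrate); ER-beta-UAS-bla HEK293T cells had 16 hr compound treatment at 37C, 5% CO2.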

[11] = target: Androgen receptor (Homo sapiens) (UniProt P10275); test: qHTS assay to identify small molecule agonists of the androgen receptor (AR) signaling pathway in the presence of an antagonist (AID 1259381; calls by dose curve; also: nearly all actives have a fitted effect of over 15% in size)
How it was run: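 Luminescent ONE-Glo read, 30min at room temperature, follows 16hr compound exposure (15 concentrations) of MDA-kb2 cells at 37C, 0% CO2, with nilutamide added at 3.0uM final.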

[12] = qHTS assay to identify small molecule antagonists of the estrogen receptor beta (ER-beta) signaling pathway - cell viability counter screen (AID 1259382); also: series mostly up to about 92 µM; nearly all actives have a fitted effect of over 55% in size
How it was run: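 Readout: luminescence, CellTiter-Glo, same wells as bla assay. System: ER-beta-UAS-bla GripTite HEK293T, 2% charcoal-stripped FBS. Exposure: compounds plus 1nM 17-beta-estradiol, 16 hr, 37C.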

[13] = target: Estrogen receptor (Homo sapiens) (UniProt P03372); test: qHTS assay to identify small molecule agonists of the estrogen receptor alpha (ER-alpha) signaling pathway in the presence of an antagonist (AID 1259383; calls by dose curve; also: top concentration of the series differs between compounds; nearly all actives have a fitted effect of over 15% in size)
How it was run: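 Quantitative HTS confirmation: compounds titrated at 15 concentrations onto estrogen-deprived VM7Luc4E2 cells carrying a four-ERE luciferase construct, with ICI-182,780 present at 10.0nM final. Signal is luminescence after 22hr exposure.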

[14] = qHTS assay to identify small molecule agonists or antagonists of the thyroid stimulating hormone receptor (TSHR) signaling pathway - wild type cell line counter screen (AID 1259384; calls by dose curve)
How it was run: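 Wild-type HEK293 cells were plated 18 h at 37 C/5% CO2, pin-dosed with compound plus Ro20-1724 medium, held 30 min at room temperature, then given cAMP-d2 and anti-cAMP-cryptate; fluorescence was read after 1 h. Fifteen concentrations, triplicate.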

[15] = target: Thyrotropin receptor (Homo sapiens) (UniProt P16473); test: qHTS assay to identify small molecule antagonists of the thyroid stimulating hormone receptor (TSHR) signaling pathway (AID 1259385; calls by dose curve; also: nearly all actives have a fitted effect of over 20% in size)
How it was run: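 TSHR-HEK293 cells were plated and held 18 h at 37C/5% CO2, then given compound plus Ro20-1724 and stimulated with TSH at 1.5 ng/mL final. After 30 min at room temperature, cAMP was detected with cAMP-d2/anti-cAMP-cryptate (1 h) by fluorescence.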

[16] = qHTS assay to identify small molecule agonists of the estrogen receptor alpha (ER-alpha) signaling pathway in the presence of an antagonist - cell viability counter screen (AID 1259386);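 also: series mostly up to about 92 µM; cells exposed to compounds for 22 h at 37 °C before the viability read; nearly all actives have a fitted effect of over 30% in size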
How it was run: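 The test measures whether compounds kill ER-alpha reporter cells (VM7Luc4E2) under antagonist co-treatment (ICI-182,780, 10.0nM). Fluorescence from CellTiter-Fluor is read after a 22hr exposure.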

[17] = target: Progesterone receptor (Homo sapiens) (UniProt P06401); test: qHTS assay to identify small molecule agonists of the progesterone receptor (PR) signaling pathway (AID 1346784; calls by dose curve; also: nearly all actives have a fitted effect of over 30% in size)
How it was run: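 The screen uses PR-UAS-bla HEK 293T cells in charcoal-stripped serum (2%). Compounds are applied for 16 hr at 37C after a 6 hr pre-incubation, and reporter activity is detected with a FRET beta-lactamase substrate after 2 hr at room temperature.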

[18] = target: Estrogen receptor beta (Homo sapiens) (UniProt Q92731); test: qHTS assay to identify small molecule agonists of the estrogen receptor beta (ER-beta) signaling pathway (AID 1259377; active = well fitted activation curve with a large enough effect in the signal ratio in the repeat runs, not every such curve was filed as active; the % refers to the signal ratio)
How it was run: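 Measured by fluorescence intensity from a B/G FRET beta-lactamase substrate (2 h, room temperature) in ER-beta-UAS-bla HEK293T cells treated with DMSO-dissolved compounds for 16 hr at 37C and 5% CO2.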

[19] = qHTS assay to identify small molecule agonists of the androgen receptor (AR) signaling pathway in the presence of an antagonist - cell viability counter screen (AID 1259379);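 also: MDA-kb2 human breast cancer cells carrying an MMTV luciferase reporter; series mostly up to about 92 µM; nearly all actives have a fitted effect of over 25% in size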
How it was run: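 MDA-kb2 viability measured by CellTiter-Fluor fluorescence in the same wells as the luciferase signal; nilutamide 3.0uM final; 15-point compound titration; 16 hr at 37C.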

[20] = target: Estrogen receptor beta (Homo sapiens) (UniProt Q92731); test: qHTS assay to identify small molecule antagonists of the estrogen receptor beta (ER-beta) signaling pathway (AID 1259378; active = well fitted inhibition curve with a large enough effect in the signal ratio in the repeat runs, not every such curve was filed as active; the % refers to the signal ratio)
How it was run: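 ER-beta-UAS-bla HEK293T (GripTite) cells in 2% charcoal-stripped FBS medium were preincubated 6 hr at 37C, dosed with compound, then stimulated with 1 nM E2 (final) for 16 hr; beta-lactamase reporter read by B/G FRET fluorescence after 2 hr substrate loading.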

Measured: Potency

Sequence of Thyrotropin receptor (Homo sapiens) (P16473 whole entry, looked up): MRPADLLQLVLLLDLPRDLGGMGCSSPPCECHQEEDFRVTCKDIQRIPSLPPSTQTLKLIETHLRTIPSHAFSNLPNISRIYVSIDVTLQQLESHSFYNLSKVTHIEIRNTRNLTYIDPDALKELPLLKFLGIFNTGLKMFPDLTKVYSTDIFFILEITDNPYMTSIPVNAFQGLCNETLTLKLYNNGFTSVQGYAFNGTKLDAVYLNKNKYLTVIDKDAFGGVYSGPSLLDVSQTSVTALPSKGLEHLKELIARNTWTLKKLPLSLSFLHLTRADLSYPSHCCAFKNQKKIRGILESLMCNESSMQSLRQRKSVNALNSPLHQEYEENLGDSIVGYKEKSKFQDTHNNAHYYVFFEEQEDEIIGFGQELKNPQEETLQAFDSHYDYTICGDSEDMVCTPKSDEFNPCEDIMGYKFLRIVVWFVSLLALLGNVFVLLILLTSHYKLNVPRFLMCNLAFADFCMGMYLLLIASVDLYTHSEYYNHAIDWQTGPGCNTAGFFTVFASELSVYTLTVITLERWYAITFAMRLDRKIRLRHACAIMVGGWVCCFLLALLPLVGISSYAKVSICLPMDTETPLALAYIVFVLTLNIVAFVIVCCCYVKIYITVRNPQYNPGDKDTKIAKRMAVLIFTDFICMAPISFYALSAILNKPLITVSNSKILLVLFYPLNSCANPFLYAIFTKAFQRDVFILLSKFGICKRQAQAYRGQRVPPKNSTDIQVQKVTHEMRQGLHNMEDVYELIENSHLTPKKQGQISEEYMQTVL
Sequence of Androgen receptor (Homo sapiens) (P10275 whole entry, looked up): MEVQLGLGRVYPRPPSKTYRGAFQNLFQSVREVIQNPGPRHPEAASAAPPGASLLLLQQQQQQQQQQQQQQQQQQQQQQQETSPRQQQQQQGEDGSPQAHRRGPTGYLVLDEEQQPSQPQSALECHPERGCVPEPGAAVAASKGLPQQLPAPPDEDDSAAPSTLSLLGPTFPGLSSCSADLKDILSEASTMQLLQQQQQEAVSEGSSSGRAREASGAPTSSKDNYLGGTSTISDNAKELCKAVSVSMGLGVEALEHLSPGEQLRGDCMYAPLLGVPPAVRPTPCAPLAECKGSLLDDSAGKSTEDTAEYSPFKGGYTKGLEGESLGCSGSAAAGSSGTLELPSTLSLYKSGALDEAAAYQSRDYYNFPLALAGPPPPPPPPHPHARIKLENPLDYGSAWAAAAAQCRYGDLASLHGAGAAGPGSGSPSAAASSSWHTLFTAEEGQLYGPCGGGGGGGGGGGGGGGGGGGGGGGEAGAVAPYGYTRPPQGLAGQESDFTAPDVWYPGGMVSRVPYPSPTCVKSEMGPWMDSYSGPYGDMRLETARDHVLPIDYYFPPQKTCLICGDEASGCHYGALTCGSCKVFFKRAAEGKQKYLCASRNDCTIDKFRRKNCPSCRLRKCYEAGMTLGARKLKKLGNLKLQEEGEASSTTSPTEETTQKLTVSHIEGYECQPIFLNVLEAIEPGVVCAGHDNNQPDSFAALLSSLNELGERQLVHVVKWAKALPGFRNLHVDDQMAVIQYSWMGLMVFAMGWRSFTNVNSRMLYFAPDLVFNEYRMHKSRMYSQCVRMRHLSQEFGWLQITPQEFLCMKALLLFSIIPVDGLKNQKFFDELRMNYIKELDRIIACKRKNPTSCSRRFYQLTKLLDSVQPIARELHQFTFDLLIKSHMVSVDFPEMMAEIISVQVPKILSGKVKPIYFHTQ
Sequence of Estrogen receptor beta (Homo sapiens) (Q92731 whole entry, looked up): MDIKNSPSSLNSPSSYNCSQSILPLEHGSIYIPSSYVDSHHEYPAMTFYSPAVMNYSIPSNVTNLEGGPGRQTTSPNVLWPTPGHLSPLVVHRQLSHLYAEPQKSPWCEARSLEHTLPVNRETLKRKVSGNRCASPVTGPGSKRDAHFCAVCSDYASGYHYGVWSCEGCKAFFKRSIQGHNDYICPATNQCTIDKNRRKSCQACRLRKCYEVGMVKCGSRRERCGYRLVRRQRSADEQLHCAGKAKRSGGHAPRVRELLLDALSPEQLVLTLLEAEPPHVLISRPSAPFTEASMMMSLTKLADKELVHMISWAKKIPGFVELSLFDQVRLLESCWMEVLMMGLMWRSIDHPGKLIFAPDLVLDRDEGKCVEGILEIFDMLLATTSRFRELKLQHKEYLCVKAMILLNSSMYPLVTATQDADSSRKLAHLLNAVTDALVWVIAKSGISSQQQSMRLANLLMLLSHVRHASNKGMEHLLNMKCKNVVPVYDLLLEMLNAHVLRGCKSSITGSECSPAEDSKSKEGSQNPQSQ
Sequence of Estrogen receptor (Homo sapiens) (P03372 whole entry, looked up): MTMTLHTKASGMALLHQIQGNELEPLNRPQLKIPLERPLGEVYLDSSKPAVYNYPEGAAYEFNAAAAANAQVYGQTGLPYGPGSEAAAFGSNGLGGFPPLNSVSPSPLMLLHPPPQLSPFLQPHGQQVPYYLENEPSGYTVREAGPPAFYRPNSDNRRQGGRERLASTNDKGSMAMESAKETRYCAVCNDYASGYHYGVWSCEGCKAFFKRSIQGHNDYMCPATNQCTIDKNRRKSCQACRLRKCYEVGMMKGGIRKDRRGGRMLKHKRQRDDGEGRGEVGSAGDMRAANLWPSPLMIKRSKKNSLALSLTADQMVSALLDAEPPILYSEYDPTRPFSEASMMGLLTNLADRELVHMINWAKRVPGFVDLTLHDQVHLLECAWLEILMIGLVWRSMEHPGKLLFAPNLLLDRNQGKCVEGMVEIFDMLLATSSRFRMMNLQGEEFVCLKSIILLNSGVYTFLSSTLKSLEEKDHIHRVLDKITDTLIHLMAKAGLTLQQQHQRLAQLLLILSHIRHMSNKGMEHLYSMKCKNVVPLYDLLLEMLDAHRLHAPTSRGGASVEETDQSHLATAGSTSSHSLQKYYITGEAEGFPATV
Sequence of Progesterone receptor (Homo sapiens) (P06401 whole entry, looked up): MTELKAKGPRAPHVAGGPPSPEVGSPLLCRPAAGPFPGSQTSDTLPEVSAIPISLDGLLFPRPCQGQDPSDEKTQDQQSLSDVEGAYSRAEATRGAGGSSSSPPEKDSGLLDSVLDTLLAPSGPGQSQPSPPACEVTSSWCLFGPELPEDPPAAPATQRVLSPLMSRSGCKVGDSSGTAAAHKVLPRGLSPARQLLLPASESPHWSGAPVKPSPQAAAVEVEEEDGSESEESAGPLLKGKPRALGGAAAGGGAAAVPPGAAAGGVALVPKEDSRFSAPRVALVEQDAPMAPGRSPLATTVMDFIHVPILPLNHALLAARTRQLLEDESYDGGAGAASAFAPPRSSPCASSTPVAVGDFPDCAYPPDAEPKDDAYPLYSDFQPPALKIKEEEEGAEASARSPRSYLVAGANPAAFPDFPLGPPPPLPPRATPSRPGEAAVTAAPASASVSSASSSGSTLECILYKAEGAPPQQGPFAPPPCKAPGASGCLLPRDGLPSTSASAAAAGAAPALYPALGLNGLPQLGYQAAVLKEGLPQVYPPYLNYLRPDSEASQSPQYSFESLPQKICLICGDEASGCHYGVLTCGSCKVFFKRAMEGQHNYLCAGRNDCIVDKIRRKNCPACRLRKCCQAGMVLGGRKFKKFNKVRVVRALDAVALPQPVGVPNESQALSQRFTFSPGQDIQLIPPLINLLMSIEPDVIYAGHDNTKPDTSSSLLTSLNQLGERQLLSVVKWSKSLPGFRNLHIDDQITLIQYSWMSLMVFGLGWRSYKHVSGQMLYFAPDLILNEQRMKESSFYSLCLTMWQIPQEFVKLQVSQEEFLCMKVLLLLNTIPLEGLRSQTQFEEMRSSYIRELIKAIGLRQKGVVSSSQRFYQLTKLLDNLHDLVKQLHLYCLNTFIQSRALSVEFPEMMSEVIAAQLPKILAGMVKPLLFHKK

COc1cc(C(=S)N2CCOCC2)ccc1O
not listed: [18] | [19] | [20]
inactive: all other assays above

C#CC(C)(CC)OC(=O)c1ccccc1C(=O)O (stereo not drawn)
not listed: [3] | [9] | [15] | [19] | [20]
inactive: all other assays above

C1COC(NC(C2CC2)C2CC2)=N1
not listed: [1] | [11] | [20]
inactive: all other assays above

CCC(C)(Oc1ccc(C2(c3ccc(OC(C)(CC)C(=O)O)cc3)CCCCC2)cc1)C(=O)O (stereo not drawn)
not listed: [18] | [19] | [20]
inactive: all other assays above

CCOc1ccccc1C(N)=O
not listed: [20]
inactive: all other assays above

Cc1scc2c1N(C(=O)CN1CCN(C)CC1)c1ccccc1NC2=O
not listed: [1] | [11]
inactive: all other assays above
